Data as given in paper PMC8384837, “Expanding the binding specificity for RNA recognition by a PUF domain”.
Where a chain is given by its changes, count along the chain named.

Legend:
Assay in all cases: yeast three-hybrid, YBZ-1, SC-Leu-His + 0.5 mM 3-AT, 4 days
Details in all cases: tags: N-Gal4 AD-HA kept; label: inside an RPR1-promoter hybrid RNA with tandem MS2 sites; ssRNA
PUM1 PUF domain R3-FCE = PUM1 PUF domain R3-FCE (Homo sapiens, UniProt Q14671 828-1176, C935F;R936C;Q939E)
Summary of the method: (§1)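 Pumilio-1 PUF domain libraries, randomized at the three base-contacting residues of each repeat, were co-expressed with matching RNA elements from a centromeric plasmid in strain YBZ-1, which carries a LexA–MS2 coat fusion and a HIS3 reporter. Transformants grew for four days on SC-Leu (input) or on SC-Leu-His + 0.5 mM 3-AT (selection), and the repeat regions were PCR-amplified and Illumina-sequenced. The interaction score is the log change in variant frequency from input to selection. That logarithm is base 2, with a pseudocount of 1 where a variant was absent.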

PUM1 PUF domain R3-GRT = PUM1 PUF domain R3-GRT (Homo sapiens, UniProt Q14671 828-1176, C935G;Q939T)
Summary of the method: as §1

PUM1 PUF domain R6-CFR = target: T1, PUM1 PUF domain R6-CFR (Homo sapiens, UniProt Q14671 828-1176, N1043C;Y1044F;Q1047R)
T1 sequence: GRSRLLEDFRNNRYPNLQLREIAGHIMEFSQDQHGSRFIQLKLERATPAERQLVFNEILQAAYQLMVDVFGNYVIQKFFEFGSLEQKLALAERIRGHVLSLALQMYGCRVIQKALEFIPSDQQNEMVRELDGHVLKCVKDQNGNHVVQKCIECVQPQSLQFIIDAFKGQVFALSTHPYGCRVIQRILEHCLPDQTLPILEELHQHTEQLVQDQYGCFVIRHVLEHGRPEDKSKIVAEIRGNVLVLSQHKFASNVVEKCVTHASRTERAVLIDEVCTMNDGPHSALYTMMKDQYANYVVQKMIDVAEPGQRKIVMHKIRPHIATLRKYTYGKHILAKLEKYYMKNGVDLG
Summary of the method: as §1

PUM1 PUF domain R5-PLD = PUM1 PUF domain R5-PLD (Homo sapiens, UniProt Q14671 828-1176, C1007P;R1008L;Q1011D)
Summary of the method: as §1

PUM1 PUF domain R8-GFR = PUM1 PUF domain R8-GFR (Homo sapiens, UniProt Q14671 828-1176, N1122G;Y1123F;Q1126R)
Summary of the method: as §1

PUM1 PUF domain R3-LYE = PUM1 PUF domain R3-LYE (Homo sapiens, UniProt Q14671 828-1176, C935L;R936Y;Q939E)
Summary of the method: as §1

PUM1 PUF domain R5-RKG = PUM1 PUF domain R5-RKG (Homo sapiens, UniProt Q14671 828-1176, C1007R;R1008K;Q1011G)
Summary of the method: as §1

PUM1 PUF domain R5-SRV = PUM1 PUF domain R5-SRV (Homo sapiens, UniProt Q14671 828-1176, C1007S;Q1011V)
Summary of the method: as §1

PUM1 PUF domain R5-SRK = PUM1 PUF domain R5-SRK (Homo sapiens, UniProt Q14671 828-1176, C1007S;Q1011K)
Summary of the method: as §1

PUM1 PUF domain R3-IRT = PUM1 PUF domain R3-IRT (Homo sapiens, UniProt Q14671 828-1176, C935I;Q939T)
Summary of the method: as §1

PUM1 PUF domain R6-IYL = target: T2, PUM1 PUF domain R6-IYL (Homo sapiens, UniProt Q14671 828-1176, N1043I;Q1047L)
T2 sequence: T1 sequence with C216I, F217Y, R220L
Summary of the method: as §1

PUM1 PUF domain R2-KRG = PUM1 PUF domain R2-KRG (Homo sapiens, UniProt Q14671 828-1176, N899K;Y900R;Q903G)
Summary of the method: as §1

PUM1 PUF domain R1-KGM = PUM1 PUF domain R1-KGM (Homo sapiens, UniProt Q14671 828-1176, S863K;R864G;Q867M)
Summary of the method: as §1

PUM1 PUF domain R4-DWR = PUM1 PUF domain R4-DWR (Homo sapiens, UniProt Q14671 828-1176, N971D;H972W;Q975R)
Summary of the method: as §1

In the case of “GGCUAGAACUAGUGGAUCCCCCGGCGCCCGGCGGCUCGAGCCCGGGUAAGUGUAAGUAGUCUGCAUGCCGCCGGGCGCCAUGCCUGCAGGUCGACUCUAGAAAACAUG”, the binding signal (PUM1 PUF domain R3-FCE) is reported as 3.54 log2 enrichment (interaction score) and the binding signal (PUM1 PUF domain R3-GRT) is reported as 1.58 log2 enrichment (interaction score).
With “GGCUAGAACUAGUGGAUCCCCCGGCGCCCGGCGGCUCGAGCCCGGGUAAGUGUAAAUAGUCUGCAUGCCGCCGGGCGCCAUGCCUGCAGGUCGACUCUAGAAAACAUG” the binding signal (PUM1 PUF domain R6-CFR) was 4.59 log2 enrichment (interaction score), the binding signal (PUM1 PUF domain R5-PLD) was 2.61 log2 enrichment (interaction score) and the binding signal (PUM1 PUF domain R8-GFR) was 4.66 log2 enrichment (interaction score). The binding signal (PUM1 PUF domain R3-LYE) was 3.76 log2 enrichment (interaction score), the binding signal (PUM1 PUF domain R5-RKG) was 0.47 log2 enrichment (interaction score) and the binding signal (PUM1 PUF domain R5-SRV) was 0.54 log2 enrichment (interaction score). For the same sequence, the binding signal (PUM1 PUF domain R5-SRK) was 3.38 log2 enrichment (interaction score), the binding signal (PUM1 PUF domain R3-IRT) was 4.08 log2 enrichment (interaction score) and the binding signal (PUM1 PUF domain R6-IYL) was 4.93 log2 enrichment (interaction score). For the same sequence, the binding signal (PUM1 PUF domain R3-GRT) was 2.82 log2 enrichment (interaction score).
With “GGCUAGAACUAGUGGAUCCCCCGGCGCCCGGCGGCUCGAGCCCGGGUAAGCGUAAAUAGUCUGCAUGCCGCCGGGCGCCAUGCCUGCAGGUCGACUCUAGAAAACAUG” the binding signal (PUM1 PUF domain R8-GFR) was 4.51 log2 enrichment (interaction score).
In the case of “GGCUAGAACUAGUGGAUCCCCCGGCGCCCGGCGGCUCGAGCCCGGGUAAGUGUAAAGAGUCUGCAUGCCGCCGGGCGCCAUGCCUGCAGGUCGACUCUAGAAAACAUG”, the binding signal (PUM1 PUF domain R2-KRG) is reported as 4.1 log2 enrichment (interaction score).
For “GGCUAGAACUAGUGGAUCCCCCGGCGCCCGGCGGCUCGAGCCCGGGUAAGUGUAAAUUGUCUGCAUGCCGCCGGGCGCCAUGCCUGCAGGUCGACUCUAGAAAACAUG”, the binding signal (PUM1 PUF domain R1-KGM) was 0.32 log2 enrichment (interaction score).
“GGCUAGAACUAGUGGAUCCCCCGGCGCCCGGCGGCUCGAGCCCGGGUAAGUGUGAAUAGUCUGCAUGCCGCCGGGCGCCAUGCCUGCAGGUCGACUCUAGAAAACAUG” was tested, and the binding signal (PUM1 PUF domain R5-SRV) was 2.79 log2 enrichment (interaction score) and the binding signal (PUM1 PUF domain R5-SRK) was 3.42 log2 enrichment (interaction score).
With “GGCUAGAACUAGUGGAUCCCCCGGCGCCCGGCGGCUCGAGCCCGGGUAAGUGUAAAUCGUCUGCAUGCCGCCGGGCGCCAUGCCUGCAGGUCGACUCUAGAAAACAUG” the binding signal (PUM1 PUF domain R1-KGM) was 2.83 log2 enrichment (interaction score).
With “GGCUAGAACUAGUGGAUCCCCCGGCGCCCGGCGGCUCGAGCCCGGGUAAGUGUACAUAGUCUGCAUGCCGCCGGGCGCCAUGCCUGCAGGUCGACUCUAGAAAACAUG” the binding signal (PUM1 PUF domain R4-DWR) was 6.69 log2 enrichment (interaction score).
